Experimental findings from PMC7862700, “An all-to-all approach to the identification of sequence-specific readers for epigenetic DNA modifications on cytosine” are described below.

For the first assay, the target named is SPI1 (Homo sapiens, UniProt P17947 1-270). Put plainly: DAPPL (digital affinity profiling via proximity ligation, sequencing); 10 mM Tris-HCl pH 7.5, 50 mM NaCl, 1 mM DTT, 4% glycerol, room temperature, 30 min; GST-TFs on glutathione beads, 16-mer random dsDNA library, 0.1% formaldehyde crosslink after washing; high values mean tight binding. As to conditions: protein: recombinant; tags: N-terminal GST; dsDNA, one strand shown. In short, it runs like this: (§1)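 After expression in yeast as GST fusions, human transcription factors were bound to glutathione beads, DNA-barcoded and mixed with a tag-only sample. The pools were incubated with 200 nmole of a 16-mer random double-stranded DNA library in Tris/NaCl/DTT/glycerol buffer (30 min, room temperature), washed and crosslinked with 0.1% formaldehyde. Proximity ligation with BsaI/T4 ligase ran for 1 h at 37 °C, before PCR amplification and sequencing on an Illumina NextSeq500. Binding signal is a hexamer's read frequency for a factor divided by its frequency for the tag-only sample.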
For CACTTG, the binding signal was 1.39 fold enrichment (6-mer frequency, TF over GST control).
Turning to TACGTT, the binding signal was 1.25 fold enrichment (6-mer frequency, TF over GST control).
The same measure, in the same setting: the result for CATTCG reads 1.26 fold enrichment (6-mer frequency, TF over GST control); that for CCTTCG, 1.32 fold enrichment (6-mer frequency, TF over GST control).
TGACCT: the binding signal was 1.7 fold enrichment (6-mer frequency, TF over GST control).
In the case of TATAAC, the binding signal is 1.12 fold enrichment (6-mer frequency, TF over GST control).
The same measure, in the same setting: next, CTTTCA: 1.45 fold enrichment (6-mer frequency, TF over GST control); AATATT: 1.23 fold enrichment (6-mer frequency, TF over GST control); CTTGCA: 1.25 fold enrichment (6-mer frequency, TF over GST control).
As for TTGCGG, the binding signal is 1.61 fold enrichment (6-mer frequency, TF over GST control).
With TCTGTT, the binding signal is 1.43 fold enrichment (6-mer frequency, TF over GST control).
Consider TCCTGG, for which the binding signal is 1.63 fold enrichment (6-mer frequency, TF over GST control).
As to CGAAAA, the binding signal was 1.1 fold enrichment (6-mer frequency, TF over GST control).
On the same count and under the same terms, the result for TAATCC reads 1.29 fold enrichment (6-mer frequency, TF over GST control); that for TTTCTT, 1.37 fold enrichment (6-mer frequency, TF over GST control); that for CTCAGC, 1.23 fold enrichment (6-mer frequency, TF over GST control).
For the sequence ACTTGT, the binding signal was 1.3 fold enrichment (6-mer frequency, TF over GST control).
Regarding CTTCTA, the binding signal was 1.41 fold enrichment (6-mer frequency, TF over GST control).
With TTCGAT, the binding signal is 1.29 fold enrichment (6-mer frequency, TF over GST control).
On the same count and under the same terms, next, TCTCCG: 1.54 fold enrichment (6-mer frequency, TF over GST control).

For the next assay, the target named is SPIB (Homo sapiens, UniProt Q01892 1-262). The description is as above. The following applies: protein: recombinant; tags: N-terminal GST; dsDNA, one strand shown. An outline of the steps: as §1
SPIB, sequence (Q01892 whole entry): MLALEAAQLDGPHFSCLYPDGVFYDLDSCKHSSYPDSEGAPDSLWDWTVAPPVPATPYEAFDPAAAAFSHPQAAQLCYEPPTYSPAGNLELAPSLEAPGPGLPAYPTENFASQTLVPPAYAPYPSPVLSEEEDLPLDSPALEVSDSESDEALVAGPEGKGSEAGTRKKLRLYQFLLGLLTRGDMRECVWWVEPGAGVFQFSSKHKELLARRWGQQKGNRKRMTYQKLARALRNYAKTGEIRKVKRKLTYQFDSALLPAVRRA
Turning to TGGCAA, the binding signal was 1.32 fold enrichment (6-mer frequency, TF over GST control).
Consider AATAAC, for which the binding signal is 1.37 fold enrichment (6-mer frequency, TF over GST control).
As for ATTTGT, the binding signal was 1.27 fold enrichment (6-mer frequency, TF over GST control).
With CTGGCA, the binding signal is 1.29 fold enrichment (6-mer frequency, TF over GST control).
Take GCTTAT: the binding signal was 1.31 fold enrichment (6-mer frequency, TF over GST control).
On to TGTCTA, for which the binding signal was 1.02 fold enrichment (6-mer frequency, TF over GST control).
Turning to GCCGAT, the binding signal was 1.07 fold enrichment (6-mer frequency, TF over GST control).
ATTGGG: the binding signal was 1.26 fold enrichment (6-mer frequency, TF over GST control).
In the case of TTGATC, the binding signal is 1.3 fold enrichment (6-mer frequency, TF over GST control).
Same read-out and setting: next, AATCGC: 1.08 fold enrichment (6-mer frequency, TF over GST control); CCTCTC: 1.44 fold enrichment (6-mer frequency, TF over GST control); CCTCTT: 1.67 fold enrichment (6-mer frequency, TF over GST control).
TTTGGA: the binding signal is 1.22 fold enrichment (6-mer frequency, TF over GST control).
Consider TCTACA, for which the binding signal is 1.18 fold enrichment (6-mer frequency, TF over GST control).
As for TCTCGC, the binding signal is 1.64 fold enrichment (6-mer frequency, TF over GST control).
For the sequence CTGATG, the binding signal is 1.7 fold enrichment (6-mer frequency, TF over GST control).
Take CTGATC: the binding signal is 1.4 fold enrichment (6-mer frequency, TF over GST control).
For CTCATC, the binding signal was 1.41 fold enrichment (6-mer frequency, TF over GST control).
Consider ATATTT, for which the binding signal is 1.51 fold enrichment (6-mer frequency, TF over GST control).
Same read-out and setting: next, TACAAT: 1.26 fold enrichment (6-mer frequency, TF over GST control).
The same measure, in the same setting: next, CACTTG: 1.3 fold enrichment (6-mer frequency, TF over GST control); TACGTT: 1.33 fold enrichment (6-mer frequency, TF over GST control).
CATTCG: the binding signal is 1.15 fold enrichment (6-mer frequency, TF over GST control).
In the case of CCTTCG, the binding signal was 1.41 fold enrichment (6-mer frequency, TF over GST control).
For TGACCT, the binding signal is 1.56 fold enrichment (6-mer frequency, TF over GST control).
Still for that read-out and setting: the result for TATAAC reads 1.39 fold enrichment (6-mer frequency, TF over GST control); that for CTTTCA, 1.28 fold enrichment (6-mer frequency, TF over GST control).
For the sequence AATATT, the binding signal was 1.34 fold enrichment (6-mer frequency, TF over GST control).
On to CTTGCA, for which the binding signal was 1.26 fold enrichment (6-mer frequency, TF over GST control).
In the case of TTGCGG, the binding signal was 1.2 fold enrichment (6-mer frequency, TF over GST control).
Regarding TCTGTT, the binding signal was 1.33 fold enrichment (6-mer frequency, TF over GST control).
As to TCCTGG, the binding signal is 1.74 fold enrichment (6-mer frequency, TF over GST control).
CGAAAA: the binding signal was 1.04 fold enrichment (6-mer frequency, TF over GST control).
With TAATCC, the binding signal is 1.28 fold enrichment (6-mer frequency, TF over GST control).
With TTTCTT, the binding signal was 1.24 fold enrichment (6-mer frequency, TF over GST control).
On to CTCAGC, for which the binding signal is 1.35 fold enrichment (6-mer frequency, TF over GST control).
On to ACTTGT, for which the binding signal is 1.45 fold enrichment (6-mer frequency, TF over GST control).
As for CTTCTA, the binding signal was 1.48 fold enrichment (6-mer frequency, TF over GST control).
In the case of TTCGAT, the binding signal was 1.24 fold enrichment (6-mer frequency, TF over GST control).
As for TCTCCG, the binding signal was 1.52 fold enrichment (6-mer frequency, TF over GST control).

In the next assay the target is T1, ELK3 (Homo sapiens, UniProt P41970 1-407).
T1 sequence: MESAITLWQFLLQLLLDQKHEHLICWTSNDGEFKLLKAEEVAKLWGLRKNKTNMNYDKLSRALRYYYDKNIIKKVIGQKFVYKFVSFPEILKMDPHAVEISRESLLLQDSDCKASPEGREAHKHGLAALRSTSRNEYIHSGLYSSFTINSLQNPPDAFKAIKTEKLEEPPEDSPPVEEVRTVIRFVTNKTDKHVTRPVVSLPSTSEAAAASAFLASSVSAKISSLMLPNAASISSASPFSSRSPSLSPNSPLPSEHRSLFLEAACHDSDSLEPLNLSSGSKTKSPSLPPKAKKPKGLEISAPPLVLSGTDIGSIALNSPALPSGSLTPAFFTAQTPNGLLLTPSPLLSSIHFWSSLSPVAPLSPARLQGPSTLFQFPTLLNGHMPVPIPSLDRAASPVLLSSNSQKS
The description is as above. The following applies: protein: recombinant; tags: N-terminal GST; dsDNA, one strand shown. An outline of the steps: as §1
On to TGGCAA, for which the binding signal is 1.11 fold enrichment (6-mer frequency, TF over GST control).
In the case of AATAAC, the binding signal is 1.33 fold enrichment (6-mer frequency, TF over GST control).
On to ATTTGT, for which the binding signal was 1.24 fold enrichment (6-mer frequency, TF over GST control).
With CTGGCA, the binding signal was 1.43 fold enrichment (6-mer frequency, TF over GST control).
Take GCTTAT: the binding signal was 1.16 fold enrichment (6-mer frequency, TF over GST control).
Same read-out and setting: next, TGTCTA: 1.36 fold enrichment (6-mer frequency, TF over GST control); GCCGAT: 1.08 fold enrichment (6-mer frequency, TF over GST control); ATTGGG: 1.17 fold enrichment (6-mer frequency, TF over GST control).
For TTGATC, the binding signal was 1.26 fold enrichment (6-mer frequency, TF over GST control).
As to AATCGC, the binding signal is 1.16 fold enrichment (6-mer frequency, TF over GST control).
Consider CCTCTC, for which the binding signal is 1.44 fold enrichment (6-mer frequency, TF over GST control).
The same measure, in the same setting: next, CCTCTT: 1.66 fold enrichment (6-mer frequency, TF over GST control); TTTGGA: 1.14 fold enrichment (6-mer frequency, TF over GST control).
The same measure, in the same setting: the result for TCTACA reads 1.23 fold enrichment (6-mer frequency, TF over GST control); that for TCTCGC, 1.72 fold enrichment (6-mer frequency, TF over GST control).
Consider CTGATG, for which the binding signal is 1.5 fold enrichment (6-mer frequency, TF over GST control).
For CTGATC, the binding signal is 1.4 fold enrichment (6-mer frequency, TF over GST control).
On to CTCATC, for which the binding signal was 1.47 fold enrichment (6-mer frequency, TF over GST control).
ATATTT: the binding signal is 1.47 fold enrichment (6-mer frequency, TF over GST control).
For the sequence TACAAT, the binding signal is 1.21 fold enrichment (6-mer frequency, TF over GST control).
Take CACTTG: the binding signal is 1.26 fold enrichment (6-mer frequency, TF over GST control).
As to TACGTT, the binding signal was 1.35 fold enrichment (6-mer frequency, TF over GST control).
For CATTCG, the binding signal was 1.24 fold enrichment (6-mer frequency, TF over GST control).
Still for that read-out and setting: the result for CCTTCG reads 1.65 fold enrichment (6-mer frequency, TF over GST control); that for TGACCT, 1.6 fold enrichment (6-mer frequency, TF over GST control).
In the case of TATAAC, the binding signal is 1.18 fold enrichment (6-mer frequency, TF over GST control).
For the sequence CTTTCA, the binding signal is 1.36 fold enrichment (6-mer frequency, TF over GST control).
As for AATATT, the binding signal is 1.42 fold enrichment (6-mer frequency, TF over GST control).
As for CTTGCA, the binding signal was 1.34 fold enrichment (6-mer frequency, TF over GST control).
The same measure, in the same setting: the result for TTGCGG reads 1.26 fold enrichment (6-mer frequency, TF over GST control).
As to TCTGTT, the binding signal was 1.15 fold enrichment (6-mer frequency, TF over GST control).
TCCTGG: the binding signal was 1.55 fold enrichment (6-mer frequency, TF over GST control).
As for CGAAAA, the binding signal is 1.01 fold enrichment (6-mer frequency, TF over GST control).
Regarding TAATCC, the binding signal was 1.35 fold enrichment (6-mer frequency, TF over GST control).
Same read-out and setting: the result for TTTCTT reads 1.31 fold enrichment (6-mer frequency, TF over GST control); that for CTCAGC, 1.12 fold enrichment (6-mer frequency, TF over GST control); that for ACTTGT, 1.31 fold enrichment (6-mer frequency, TF over GST control).
Take CTTCTA: the binding signal is 1.34 fold enrichment (6-mer frequency, TF over GST control).
With TTCGAT, the binding signal is 1.32 fold enrichment (6-mer frequency, TF over GST control).
Same read-out and setting: next, TCTCCG: 1.38 fold enrichment (6-mer frequency, TF over GST control).
